Sampled rows, rich in hits. Any-hit rate of the full collection: about 1.7%.
GLP1R inv ag – inverse agonists of human GLP-1 receptor. P43220. HEK293 GLP-1R CRE-luciferase, luminescence, 24 h; GLP-1R form is constitutively active. Potency, µM (highest dose often 38.3 µM), for the others: top-dose activity change, negative = inhibition, actives largely listed as inhibitors. 410,000 compounds, 1.6% hits. AID 624417; also: % is scaled to controls: 0 for no effect and ±100 for the full control effect; nearly all actives have a fitted effect of over 55% in size
Target sequence (P43220 whole entry, looked up): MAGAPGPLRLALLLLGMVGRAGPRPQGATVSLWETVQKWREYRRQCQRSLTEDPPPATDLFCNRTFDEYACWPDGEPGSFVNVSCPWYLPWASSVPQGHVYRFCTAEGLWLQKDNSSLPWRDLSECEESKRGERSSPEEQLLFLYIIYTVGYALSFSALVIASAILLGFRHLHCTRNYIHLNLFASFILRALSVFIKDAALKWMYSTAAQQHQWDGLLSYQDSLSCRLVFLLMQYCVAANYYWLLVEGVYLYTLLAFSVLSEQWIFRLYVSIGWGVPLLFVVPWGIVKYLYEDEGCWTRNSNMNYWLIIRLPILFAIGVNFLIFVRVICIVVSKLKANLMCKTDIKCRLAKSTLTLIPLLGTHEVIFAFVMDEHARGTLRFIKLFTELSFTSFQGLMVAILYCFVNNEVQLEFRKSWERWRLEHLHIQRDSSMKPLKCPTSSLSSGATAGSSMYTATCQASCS
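Cells are plated, allowed 12 hours at 37 deg C, then treated with compounds for 24 hr before luciferase detection reagent is added and luminescence is read after 12 min at room temperature. The HEK293 line carries constitutively active GLP-1R with a cAMP-responsive reporter.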
GLP1R cytotox – cytotoxic in the GLP-1 receptor inverse agonist counter-screen; AID 624418; Potency, µM (doses to about 38.3 µM), for inactives: top-dose activity change, negative = inhibition, usual class: inhibitors; 410,000 compounds, 0.13% hits; HEK293 cAMP-luciferase reporter cells, luminescence, 24 h;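 also: loss of luciferase light is scored as toxicity; % is scaled to controls: 0 for no effect and ±100 for the full control effect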
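Step one: seed cells (200 cells/uL, DMEM with 10% Nu serum, 1% pen-strep). Step two: 12-hour incubation at 37 deg C. Step three: pin 23 nL compound, incubate 24 hr. Step four: add luciferase reagent, read luminescence 12 min later.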
GLP-1R agonist – agonists of human GLP-1 receptor | Potency, µM (series often up to 45.6 µM), inactives show top-dose activation, actives largely listed as activators | AID 624172 | P43220 | HEK293 GLP-1R CRE-luciferase, luminescence, 4-6 h; cells express a hypersensitive GLP-1R form | 380,000 compounds, 0.007% hits; also: % of control where 0% means no effect
* marks the source's active call; other numbers are inactive results; i = inactive; u = inconclusive; x = no result given; [ ] = another dose, or the depositor's remark. Calls follow the shape of the dose curve; as a rule, active = well fitted curve in the direction sought with a large enough effect; inconclusive = small, poorly fitted or top-dose-only effect, or another doubt; inactive = no such curve, though single readings can be large; an effect the other way counts as inactive or inconclusive. Potency is read from the fitted curve at half-maximal effect.

SMILES	GLP1R inv ag	GLP1R cytotox	GLP-1R agonist
CO[C@]1(NC(=O)Cc2cccs2)C(=O)N2C(C(=O)O)=CC(COC(N)=O)S[C@H]21 (stereo not given in full)	x	x	-4%
CC1CCN(C(=O)c2ccc3c(c2NCCO)C(=O)c2ccccc2C3=O)CC1	60%	u	5%
O=C(O)CSc1nc2sc3c(c2c(=O)n1-c1ccccc1)CCC3	-16%	8%	3%
COc1cc(CNC2CCCC2)cc(Cl)c1OCc1ccccc1Cl	8.9µM*	u	-21%
O=C(CCn1cnc2ccccc21)N=Nc1c(O)[nH]c2ccccc12	20%	-8%	21%
CCOc1ccc2nc(NC(=O)c3ccccc3)sc2c1	u	1%	x
CSc1ccc(Nc2nn(-c3ccc(OC(F)(F)F)cc3)nc2C(C)=O)cc1	6%	-2%	x
O=C1c2cccc(O)c2C(=O)c2c(O)cccc21	x	x	2%
COC(=O)c1sc(S(=O)(=O)N2CCN(c3ccc(OC)cc3)CC2)c(C(=O)OC)c1C	16%	-1%	6%
COc1ccc(C(CNC(=O)c2cccc([N+](=O)[O-])c2)N2CCOCC2)cc1 (stereo not given)	11%	0%	x
O=C(NCCc1ccccc1)c1ccc(-c2cccnc2)c2ccoc12	-15%	-7%	23%
CC(=O)Nc1cc(C(=O)Nc2ccc3c(c2)N(C)C(=O)c2ccccc2S3)ccc1C	u	-29%	x
COc1ccc(C2C(C(=O)c3ccccc3)N3c4ccccc4C=CC3C2[N+](=O)[O-])cc1 (stereo not given)	u	-4%	9%
Cc1ccc(NC(=O)c2c(C)oc3ccc(O)c(CN(C)Cc4ccccc4)c23)c(C)c1	u	-9%	x
O=c1c(-c2ccccc2)nc2ccccc2n1C(c1ccccc1)c1nc2ccccc2[nH]1 (stereo not given)	1.6µM*	-22%	x
CC(C)(C)C1CCC(=NNc2nc3ccccc3[nH]2)CC1 (stereo not given)	u	-25%	10%
CCCCOc1ccc(NC(=O)CSc2cccc3cccnc23)cc1	2.8µM*	u	27%
CCOc1ccc(S(=O)(=O)Nc2ccc(-c3ccc(N4CCCC4)nn3)cc2)cc1	7%	-12%	x
COc1ccc(C(=O)NN/C(C)=C/C(=O)C(F)(F)C(F)(F)C(F)(F)F)cc1	5µM*	-28%	-3%
Cc1ccc2c(c1)C(O)(c1c(C)[nH]c3ccccc13)C(=O)N2 (stereo not given)	3.2µM*	-12%	-8%
CCCCCC1CCC(c2n[nH]c(=S)n2C)CC1 (stereo not given)	u	3.2µM*	8%
Cc1onc(-c2ccccc2)c1C(=O)OCC(=O)Nc1ccc(Cl)cc1	11µM*	-8%	0%
COCCCNC(=O)c1sc2nc(C)c(C(=O)Nc3ccc(Cl)cc3)c(-c3ccc(Br)cc3)c2c1N	-1%	18%	x
CC(C)c1nc(SCC(=O)c2c[nH]c3ccccc23)n[nH]1	1%	2%	3%
C=CCOc1c(Br)cc(CNc2ccc(NC(=O)CCC)cc2)cc1OCC	8.9µM*	-12%	-2%
SMILES	GLP1R inv ag	GLP1R cytotox	GLP-1R agonist
CN1/C(=C\C(=O)Nc2ccc(Cl)cc2)C(C)(C)c2ccccc21	10µM*	-26%	17%
CC1=C(C(N)=O)C(c2ccccc2[N+](=O)[O-])n2ncnc2N1 (stereo not given)	-2%	-3%	-4%
CCN(Cc1ccccc1)C(=O)Cn1c(=O)n(-c2ccccc2)c(=O)c2c1c1cc(C)ccc1n2C	0%	-1%	-1%
Cc1ccc(NC(=O)NCC2CCN(Cc3cccc(Cl)c3)CC2)cc1Cl	2.2µM*	u	3%
CCCCCCN1C[C@H](O)[C@@H](n2cc(-c3ccc(F)cc3)nn2)C[C@@H]1c1ccc(C)cc1	u	-5%	12%
CCOC(=O)C1(Cc2cccc(OC)c2)CCN(Cc2cccc3c2OCO3)CC1	10µM*	-3%	4%
Cc1ccc(CNC(=O)CO/N=C/c2ccc(C(C)(C)C)cc2)cc1	u	-21%	-3%
CCN(C(=O)COC(=O)c1ccc(Cl)c(S(=O)(=O)N2CCCCC2)c1)C1CCS(=O)(=O)C1 (stereo not given)	13%	6%	8%
O=S(=O)(c1cccs1)N1CN(C2CCCCC2)c2nc3ccccc3nc21	u	-11%	11%
O=C(/C=C\c1ccco1)Oc1cccc2cccnc12	u	u	0%
CCSc1nc2ccccc2c(OCc2ccc(Cl)cc2)c1C(=O)OC	22µM*	4%	x
COc1ccc(CCNC(=O)c2cc(-c3ccccc3)nc3ccccc23)cc1OC	19%	-2%	17%
COc1ccc(C(CC(=O)NCc2ccc(Cl)cc2)N2Cc3ccccc3C2=O)cc1OC (stereo not given)	-16%	-15%	x
Cc1cc(S(=O)(=O)Nc2ccc(-c3ccc(N4CCCCC4)nn3)cc2)c(C)cc1Cl	7.1µM*	-13%	x
CC(=O)c1ccc(OCCCC(=O)Nc2ccc(Cl)c(S(=O)(=O)N3CCOCC3)c2)cc1	1%	-7%	2%
CC(Sc1nnc2c(n1)[nH]c1ccccc12)C(=O)NC1CCCCC1 (stereo not given)	-16%	-11%	11%
COC(=O)CSc1nnc(-c2cccc(O)c2)o1	6%	11%	x
CC(C)(C)c1cc(C(=S)N2CCCC2)cc(C(C)(C)C)c1O	8.9µM*	4%	6%
COc1ccc(C=O)cc1CN1CCCN(Cc2ccc(Cl)cc2)S1(=O)=O	7.1µM*	1%	18%
COc1cccc(C(=O)Nc2ccc(S(=O)(=O)N(Cc3ccccc3)c3ccccc3)cc2)c1	u	-1%	x
CCN1C(=O)[C@H]2[C@@H](c3ccc(-c4ccc(OC)cc4)cc3)N[C@@](C)(C(=O)OC)[C@H]2C1=O	-12%	-6%	2%
Cc1cccc(NC(=O)c2nc[nH]c2C(=O)N[C@@H](C)c2ccccc2)c1	u	u	1%
CCc1cccc(NS(=O)(=O)c2ccc3c(c2)NC(=O)C(C)S3)c1 (stereo not given)	11µM*	1%	11%
C[C@H]1CN([C@@H](C)CO)C(=O)c2cccc(NC(=O)Nc3ccc(C(F)(F)F)cc3)c2O[C@H]1CN(C)C	10µM*	18%	-4%
COc1ccccc1CNC(=O)Nc1nc(C(N)CCc2ccccc2)cs1 (stereo not given)	-9%	6%	-9%
SMILES	GLP1R inv ag	GLP1R cytotox	GLP-1R agonist
CC(Oc1ccc(Cl)cc1)c1ccnn1S(=O)(=O)c1ccc(Cl)cc1 (stereo not given)	u	-7%	-8%
CCC(C)C(=O)N1c2ccccc2C(=C2SC(C(=O)OC)=C(C(=O)OC)S2)C(=S)C1(C)C (stereo not given)	10µM*	10%	-1%
CCN(c1ccccc1)S(=O)(=O)c1cc(C(=O)Nc2ccc(Br)cc2)ccc1F	2.5µM*	-5%	-5%
COc1cc(CNC2CCCCCCC2)cc(Cl)c1OCC(N)=O	-18%	4%	-5%
Cc1ccccc1NS(=O)(=O)c1ccc(NS(=O)(=O)c2cccs2)cc1	-15%	-4%	0%
O=C(C1=C[C@H](c2ccc(C(F)(F)F)cc2)C[C@H](OCc2ccc(CO)cc2)O1)N1CCN(Cc2ccc3c(c2)OCO3)CC1	10µM*	-11%	-1%
C=CCNC(=O)c1c(CSc2ccc(Cl)cc2)noc1C(=O)NCCC	u	-5%	15%

Bioassay records as filed in PubChem.
